Only some compounds are listed: those with a hit (about 5.6% of all), similar ones and a draw of the others.
PKM2 activator: PKM2 (human) enzyme activation | purified PKM2, Kinase-Glo ATP luminescence, activation; response scale: 0% is enzyme alone, no compound | Potency, µM (doses to about 57.5 µM), without a hit: at the highest dose activation, usual class: activators | P14618 | 0.34% of 260,000 active | AID 1631; also: potency is read from the fitted curve at half-maximal effect; nearly all actives have a fitted effect of over 55% in size
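Purified hPK-M2 (>95% pure) converted ADP (0.1 mM final) to ATP with 0.5 mM PEP in 50 mM imidazole pH7.2, KCl, MgCl2, Tween 20, BSA; 1 h at room temperature. ATP detected by Kinase-Glo luminescence.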
VP16 counter: inhibits Gal4-VP16 luciferase reporter, ROR gamma counter-screen; 3.5% of 310,000 active; Drosophila S2 Gal4-VP16 UAS-luciferase, luminescence, 20 h; Potency, µM (doses to about 53.6 µM), without a hit: at the top dose activity, negative = inhibition, usual class: inhibitors;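 also: Gal4-VP16 expression switched on by copper sulfate through the metallothionein promoter; potency is read from the fitted curve at half-maximal effect; nearly all actives have a fitted effect of over 50% in size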
CtBP-E1A blk: inhibitors of CtBP/E1A interaction; AlphaScreen GST-E1A/His-CtBP binding, 1536-well; active compounds read low; activity change, % (test concentration not listed); 0.49% of 340,000 active; AID 651724; in the data active = activity change below about -65%; inconclusive = mostly about -30% to -63%
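Protein mix (5X: 125 nM each GST-E1A, His-CtBP) was incubated with pinned compound 2 h at 37 deg C in dark, in 50 mM Tris pH 8.0 buffer with 300 mM NaCl. Glutathione donor and nickel acceptor beads followed; AlphaScreen signal read after 1 h.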
Six1-Eya2 blk: inhibitors of human Six1/Eya2 interaction | activity change, % (test concentration not listed) | Q15475+O00167 | AID 651725 | 0.56% of 360,000 active | AlphaScreen GST-Six1/His-Eya2 binding, biochemical; active compounds read low; in the data active = activity change below about -65%; inconclusive = mostly about -30% to -63%
Target sequence (O00167 whole entry, looked up): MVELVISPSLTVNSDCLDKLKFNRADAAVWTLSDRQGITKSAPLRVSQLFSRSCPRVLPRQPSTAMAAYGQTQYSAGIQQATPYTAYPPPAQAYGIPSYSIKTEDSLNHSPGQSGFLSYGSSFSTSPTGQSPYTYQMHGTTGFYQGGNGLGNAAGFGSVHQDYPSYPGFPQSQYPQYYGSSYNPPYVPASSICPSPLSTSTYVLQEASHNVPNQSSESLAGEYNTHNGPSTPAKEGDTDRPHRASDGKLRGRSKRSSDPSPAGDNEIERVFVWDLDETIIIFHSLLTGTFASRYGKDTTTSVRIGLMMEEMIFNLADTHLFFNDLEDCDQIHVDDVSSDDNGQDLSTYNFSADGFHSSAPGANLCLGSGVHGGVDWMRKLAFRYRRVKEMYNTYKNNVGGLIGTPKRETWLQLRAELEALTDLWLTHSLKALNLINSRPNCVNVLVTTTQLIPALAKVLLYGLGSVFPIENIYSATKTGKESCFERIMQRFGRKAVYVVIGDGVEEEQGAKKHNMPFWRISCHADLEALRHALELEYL
Target sequence (Q15475 whole entry, looked up): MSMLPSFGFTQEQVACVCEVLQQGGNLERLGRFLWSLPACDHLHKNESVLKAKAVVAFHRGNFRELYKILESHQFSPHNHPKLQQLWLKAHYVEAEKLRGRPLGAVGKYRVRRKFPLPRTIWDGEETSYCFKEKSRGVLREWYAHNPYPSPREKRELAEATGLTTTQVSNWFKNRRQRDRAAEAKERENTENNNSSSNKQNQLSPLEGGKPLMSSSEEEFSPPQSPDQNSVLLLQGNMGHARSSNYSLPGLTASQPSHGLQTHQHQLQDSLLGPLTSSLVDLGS
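Homogeneous AlphaScreen proximity assay pairing GST-Six1 with His-tagged Eya2 (added as 5X mix: 250 nM and 500 nM) in 50 mM Tris pH 8.0, 300 mM NaCl, 1 mM TCEP. Glutathione donor and nickel acceptor beads; 1 h, 37 °C, dark.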
RORg inh: inhibitors of mouse ROR gamma transcriptional activity. P51450. Drosophila S2 Gal4-RORgamma UAS-luciferase reporter, 20 h. Potency, µM (titrated, usually from 53.6 µM), without a hit: at the highest dose activity change, negative = inhibition, actives largely listed as inhibitors. 5.4% of 310,000 active. AID 2551; also: potency is read from the fitted curve at half-maximal effect; nearly all actives have a fitted effect of over 60% in size
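ROR gamma transcriptional activity was tracked as Gal4-UAS luciferase output in stably transfected Drosophila Schneider cells, with compound added 1 hr before 700 uM copper sulfate induction and a 20 hr ambient-temperature incubation.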
Numbers without * were called inactive; ? = inconclusive; · = not tested or not shown; [ ] = another dose, or the depositor's remark. Unless noted, calls follow the shape of the dose curve; as a rule, active = well fitted curve in the direction sought with a large enough effect; inconclusive = small, poorly fitted or top-dose-only effect, or another doubt; inactive = no such curve, though single readings can be large; an effect the other way counts as inactive or inconclusive. % is scaled to controls: 0 for no effect and ±100 for the full control effect.

SMILES | PKM2 activator | VP16 counter | CtBP-E1A blk | Six1-Eya2 blk | RORg inh
Cc1ccc2c(Cl)cc(Cl)c(OCC(=O)NC3CCS(=O)(=O)C3)c2n1 (stereo not drawn) | 0.6% | 11.2µM* | 0.0 | 5.6 | 8.91µM*
COC(=O)Cc1cc(=O)n2c(nc3ccccc32)[nH]1 | · | · | 9.8 | 0.4 | ·
O=C(NN=C1c2ccccc2-c2ccccc21)c1ccccc1 | 7.6% | -0.2% | ? | -9.4 | -7.6%
C/C(=N\NC(=O)c1ccc2c(c1)OCO2)c1ccco1 | -36.9% | ? | 24.4 | 1.5 | ?
C/C(=C\C(=O)c1ccccc1)NNC(=O)c1ccc(Cl)cc1 | 1.6% | 4.47µM* | -6.8 | -0.7 | 7.08µM*
CCCC(=O)N1CCN(c2ccc(NC(=O)c3ccc(OCC)c([N+](=O)[O-])c3)cc2)CC1 | -0.7% | 6.7% | 0.1 | -0.9 | 18.7%
Cc1cc(C)n(C(=O)/C(C#N)=N/Nc2cc(Cl)cc(Cl)c2)n1 | 1.0% | ? | · | -4.2 | ?
C=CCN(CC=C)C(=O)C(=O)c1ccn(-c2c(C)csc2C(=O)OC)c1 | 0.7% | -1.6% | · | 9.0 | 2.6%
S=C1SCN(Cc2ccccc2)CN1Cc1ccco1 | · | · | 0.2 | -29.5 | ·
CCCNC(=S)Nc1cc2oc3ccccc3c2cc1OC | · | 7.08µM* | -9.4 | -19.5 | 4.47µM*
O=[N+]([O-])c1ccccc1/C=C/C=N/N1CCCCC1 | -1.4% | 20.1% | ? | -68.2* | -7.1%
OC[C@H](S)CS | · | ? | · | · | 0.1%[10 µM]
COc1cc(/C=C/C(=O)OCC(=O)N2CCN(S(=O)(=O)c3ccc(C)cc3C)CC2)ccc1OC(F)F | · | · | -86.5* | -21.6 | ·
Cc1cc(S(=O)(=O)ON2C(=O)c3ccccc3C2=O)ccc1F | 4.3%[0.46 µM] | 12.6µM* | · | 3.4 | ?
COc1ccc(S(=O)(=O)N2CN3CCN(C3)C2)cc1OC | · | -5.8% | · | -0.2 | -9.5%
CCOc1cc(NC(=S)NCC2CCCO2)c(OCC)cc1NC(=O)c1ccccc1C (stereo not drawn) | 0.5% | ? | -14.2 | -17.6 | 10µM*
Cc1ccccc1NC(=O)CCN1CCc2ccccc2C1 | -4.7% | -2.3% | -1.7 | -3.4 | -2.0%
O=C(NNC(=S)NC(=O)c1ccccc1[N+](=O)[O-])c1ccccc1Cl | 6.1% | 22.9% | 1.2 | -12.7 | -38.1%
CCn1c(SCC(=O)N/N=C/C=C/c2ccco2)nc2ccccc21 | ? | 15.8µM* | -11.6 | -15.9 | ?
CNS(=O)(=O)c1ccc2c(c1)oc(=O)c1cc(S(=O)(=O)NC)ccc12 | 1.58µM* | -4.0% | · | 6.5 | 11.5%
CCCC(=O)O[C@]1(C(=O)CCl)[C@H](C)C[C@@H]2[C@H]3CCC4=CC(=O)C=C[C@]4(C)[C@@]3(F)C(=O)C[C@@]21C | · | 4.0% | · | · | 10µM*
O=C(CNc1cccc(Cl)c1)NNC(=S)NCc1ccccc1 | -1.5% | -12.5% | 1.9 | -4.0 | 14.1µM*
OCCC1CN(Cc2cc(F)ccc2-n2cccn2)CCN1Cc1ccc(F)cc1 (stereo not drawn) | 1.4% | 11.9% | -10.5 | -8.3 | -19.1%
COc1ccc(NC(=O)/C(C#N)=C/c2ccc(-c3ccccc3C(=O)O)o2)cc1 | -0.3% | -2.8% | -14.9 | -5.2 | 19.7%
COc1ccc(/C=N/N2CCOCC2)cc1Cn1cc([N+](=O)[O-])cn1 | -4.4% | -6.7% | -13.7 | -17.9 | 1.8%
SMILES | PKM2 activator | VP16 counter | CtBP-E1A blk | Six1-Eya2 blk | RORg inh
O=C1c2ccccc2-c2onc3ccc(NCCCn4ccnc4)c1c23 | 5.2% | -22.8% | 14.0 | -78.2* | 12.6µM*
COc1ccc2nc(-n3c(O)c(C4=c5ccccc5=NC4=O)[nH]c3=S)sc2c1 | 4.9% | ? | 30.4 | ? | 12.6µM*
O=[N+]([O-])c1ccc(Cn2cc(-c3cccc(C(F)(F)F)c3)nn2)cc1 | -6.3% | -6.6% | -17.9 | 0.5 | -14.7%
Clc1ss/c(=N\c2ccccn2)c1Cl | -16.9% | · | -86.3* | -91.7* | 3.1%[0.365 µM]
Cc1cc2occ(CC(=O)NC3=NCCS3)c2cc1C(C)C | -2.5% | 12.6µM* | -2.2 | 1.4 | -137.2%
CC(C(=O)NCCSCc1cccc(Cl)c1)N(c1ccccc1)S(C)(=O)=O (stereo not drawn) | · | -0.8% | 4.6 | -6.8 | 21.8%
Cc1nc2ccccn2c1C(=O)N/N=C/c1cc(C)n(-c2ccc(Cl)cc2)c1C | 0.3% | 12.6µM* | -23.4 | -17.8 | 20µM*
CN(C)CCNC(=O)C(=O)Nc1cc2c3c(c1)CCN3C(=O)CC2 | · | -2.0% | · | 2.4 | -8.6%
COCCN(C(=S)Nc1c(C)cc(C)cc1C)C(C)c1cccs1 (stereo not drawn) | 0.8% | 2.0% | 2.5 | -0.4 | 10µM*
Cc1ccc(OCC(=O)NNC(=S)NC(=O)C2CCCCC2)c(C)c1 | · | -15.7% | -2.8 | -11.2 | 10µM*
Cn1c(=O)c(=O)n(C)c2cc(S(=O)(=O)N3CC(=O)N(CCc4ccccc4)C(=O)C3)ccc21 | -14.7% | -9.3% | · | -2.3 | -0.7%
Cc1cc(C(=O)COC(=O)c2ccc[nH]c2=O)c(C)n1C | -1.6% | ? | -1.9 | -4.9 | ?
CN(C)c1ccc(N/C=C/C(=O)c2ccccc2)cc1 | -53.2% | 10µM* | ? | -29.9 | 5.62µM*
COc1ccc(-c2nn(-c3ccccc3)cc2/C=N/NS(=O)(=O)c2ccccc2)cc1 | ? | -3.9% | -5.7 | -8.6 | ?
O=C(CCCl)Nc1nnc(SCC(=O)NC2CCCC2)s1 | -1.2% | 2µM* | 5.9 | -2.2 | -37.8%
CCN(CC(=O)Nc1cc(Cl)ccc1C)C(=O)c1nc2nc(C)cc(C)n2n1 | · | · | 3.4 | 5.6 | ·
O=C(N/N=C/c1cn[nH]c1-c1ccc(Cl)cc1)c1ccc([N+](=O)[O-])cc1 | 2.4% | ? | 1.8 | -14.9 | 10µM*
CCN(c1ccccc1)S(=O)(=O)c1ccc(C(=O)NCc2ccco2)cc1 | · | · | -7.8 | -4.7 | ·
COc1cccc2c(SCC(=O)N/N=C/c3ccccc3)cc(C)nc12 | 20.3% | -11.0% | -2.4 | -7.1 | ?
NNc1nccc(Nc2ccccc2C(=O)O)n1 | -1.5% | 2.7% | -66.8* | -90.5* | 9.6%
CCN(CC)C(=O)CSc1nnc([C@@H](N)C(C)C)o1 | -1.8% | -0.4% | 2.9 | 10.5 | -5.8%
O=C(O)c1cc(/C=C/c2ccc(N3CCOCC3)c([N+](=O)[O-])c2)nc2ccccc12 | -27.3% | ? | -2.0 | 2.4 | -40.9%
CCOC(=O)CN1NC2(CCCCCC2)NC1=S | -7.5% | -17.3% | 8.7 | 0.4 | 7.08µM*
O=C(O)c1ccc(N2C(=O)CC(SC(=Nc3ccccc3)Nc3ccccc3)C2=O)cc1 (stereo not drawn) | -4.1% | 0.0% | -0.6 | 7.1 | 5.0%
Cc1ccc(NC2CCCN(C(=O)CSc3ccncc3)C2)cc1C (stereo not drawn) | 3.1% | -11.2% | 4.2 | -4.2 | 11.8%

High-throughput results from PubChem.
